Inconclusive results are not listed. A call without a number means that no potency is given here. Unmarked numbers belong to inactive results. Activity calls are given as the source filed them. Calls come from the whole dose curve; as a rule, active = well fitted inhibition curve with a large enough effect; inconclusive = small, poorly fitted or top-dose-only effect; inactive = no such curve, though single readings can be large or run the other way.
Experiment: Primary fluorescence-based thiol-reactive (MSTI) qHTS assay for identification of artifact compounds. (AID 1845221); note: nearly all actives have a fitted effect of over 65% in size;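 for activity change, negative = thiol reactive: thiol-reactive compounds lower the probe fluorescence signal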
Settings: MSTI thiol-reactivity probe, 1 h; series mostly up to 53.8 µM
Source text: PI: Alexander Tropsha Ph.D.
UNC Eshelman School of Pharmacy
University of North Carolina, Chapel Hill, North Carolina
Hits from high-throughput screening (HTS) of chemical libraries are often false positives due to their interference with the assay detection technology. In response to this problem, we generated the largest publicly available library of chemical liabilities and developed a free webtool to predict HTS artifacts, both of which are described herein. More specifically, we generated, curated, and integrated HTS datasets for thiol reactivity, redox activity, and luciferase (firefly and nano) activity. Using these curated datasets, we developed and validated several Quantitative Structure-Interference Relationship (QSIR) models to predict nuisance behavior. […] These models were employed for virtual profiling of the National Center for Advancing Translational Science's (NCATS) in-house library, and 256 compounds for each assay were selected for the experimental validation of nuisance behavior. The BA for these external predictions ranged from 58 to 78% for compounds within the applicability domains of the models. […] The models developed in this study, along with aggregation models previously developed by our group (SCAM Detective) were implemented in "Liability Predictor," an online tool which may be used as part of chemical library design or for triaging HTS hits. Both the models and the curated datasets are publicly available at https://liability.mml.unc.edu/.
SEQUENCE No. (e.g., 1, 2, 3, etc.); […] (e.g., Cells, Incubation, Reagent, etc.); VALUE; DESCRIPTION.
1; Reagent; 4 uL; […].
2; Compounds and control; 16 nL; Kalypsis pin tool (Wako USA) equipped with a 1536-well pin head.
4; Detection; Fluorescence, ViewLux microplate reader, 525 nm excitation, 598 nm emission.
NOTES (numbers refer to Sequence numbers above)
1. Assays determining (E)-2-(4-mercaptostyryl)-1,3,3-trimethyl-3H-indol-1-ium (MSTI) reactivity were performed as previously described in the literature with modifications for the quick identification of compounds reacting with thiol. In brief, 4 uL of MSTI or positive control Acetyl-MSTI (final concentrations of 4 uM and 4 uM, respectively) in assay buffer (2% DMSO in 1X PBS pH 7.4) was dispensed into all wells of a 1536-well assay plate (solid-bottom black plate; Greiner Bio One, Monroe, NC).
2. A Wako Pin-tool (Wako Automation, Richmond, VA) was used to transfer 16 nL of compounds (consisting of 7-plates in qHTS format, final concentration range 18.3 nM to 114 uM) or control MLS001163887 (final concentration range 1.22 nM to 40 uM).
3. Plates were centrifuged (121xg, 15 seconds) and incubated for 1 hour at room temperature protected from light.
4. Samples were read for fluorescence (Ex/Em = 525(20)/598(25) nm) on a ViewLux CCD imager (PerkinElmer). Data were normalized to Acetyl-MSTI (0% activity) and MSTI (100% activity) and the resulting percent inhibition data were fitted to a 4-parameter Hill equation using NCATS in-house software.
Potency is the fitted concentration of half-maximal effect.

| Compound | Potency | activity change, negative = thiol reactive |
| --- | --- | --- |
| N#Cc1ccc(-c2ccc(NC(=O)Nc3ccc(-c4ccnc5nc[nH]c45)cc3)cc2)cc1 | inactive |  |
| COc1ccc(-c2cc(C(O)C3CCCCN3)c3ccccc3n2)cc1 (stereo not given) | inactive |  |
| O=C(C1=CCN2c3c(cccc31)OC[C@H]2CN1CCOCC1)c1cccc2ccccc12 | inactive |  |
| OCC(CO)(CO)NCC(O)Cn1c2ccc(Cl)cc2c2cc(Cl)ccc21 (stereo not given) | inactive |  |
| COc1cc(N2CCOCC2)ccc1Nc1ncc(F)c(Nc2ccccc2NS(C)(=O)=O)n1 | 2.38 µM (active) |  |
| O=C(Nc1ccc(F)cc1)N1CCc2ccccc2C1c1ccc(C(F)(F)F)cc1 (stereo not given) | 0.0474 µM (active) |  |
| CCOC(=O)c1cnn(-c2ccc(NC(=O)C(Cl)=C(Cl)Cl)cc2)c1C(F)(F)F | inactive |  |
| CC(C)n1cnc2c(Nc3cccc(Cl)c3)nc(NCCO)nc21 | inactive |  |
| CC1CCC2(NC1)OC1CC3C4CC=C5CC(O[C@@H]6O[C@H](CO)[C@@H](O[C@@H]7O[C@@H](C)[C@H](O)[C@@H](O)[C@H]7O)[C@H](O)[C@H]6O[C@@H]6O[C@@H](C)[C@H](O)[C@@H](O)[C@H]6O)CCC5(C)C4CCC3(C)C1C2C (stereo not given in full) |  | 179% [at 11.5 µM] |
| CC(=O)Nc1ccc(C(=O)Nc2ccccc2N)cc1 | inactive |  |
| CC(C)N(CCCNC(=O)Nc1ccc(C(C)(C)C)cc1)C[C@H]1O[C@@H](n2cc(Br)c3c(N)ncnc32)[C@H](O)[C@@H]1O | inactive |  |
| CCN(CC)Cc1cccc(/C=C/c2nc3ccc(F)cc3c(=O)n2-c2ccccc2Cl)n1 | inactive |  |
| Clc1ccccc1CNCC1CCC(CNCc2ccccc2Cl)CC1 (stereo not given) | inactive |  |
| COc1ccc2c(c1)C[C@H](C(=O)Nc1ccc(-c3cn[nH]c3)cc1OCCN(C)C)CO2 | inactive |  |
| CC[C@H](CO)Nc1nc(Nc2cccc(-c3ccccn3)c2)c2ncn(C(C)C)c2n1 | inactive |  |
| CCCCC(=O)N(Cc1ccc(-c2ccccc2-c2nn[nH]n2)cc1)C(C(=O)O)C(C)C (stereo not given) | inactive |  |
| CC1CCN(c2cc(NC(=O)c3ccccc3)ncn2)CC1 | inactive |  |
| OC(CNCCc1c[nH]c2ccccc12)Cn1c2ccccc2c2ccccc21 (stereo not given) | inactive |  |
| CCOc1cc(CNC2CCCC2)cc(Cl)c1OCc1ccc(Cl)cc1 | inactive |  |
| CCCCc1nc(C)c(CC(=S)N(C)C)c(=O)n1Cc1ccc(-c2ccccc2-c2nn[nH]n2)cc1 | inactive |  |

| Compound | Potency | activity change, negative = thiol reactive |
| --- | --- | --- |
| COc1cc(-c2cc(-c3ccc(N4CCNCC4)cc3)cnc2C)cc(OC)c1OC | inactive |  |
| C=C1C(=O)O[C@@H]2[C@H]1[C@H](O)C[C@]1(C)[C@@H](O)CC=C(C)[C@@H]21 | inactive |  |
| COc1cccc(CNC(=O)Nc2nc(-c3ccncc3)cs2)c1 | inactive |  |
| CCN1CCC[C@@H]1CNC(=O)c1ccc2c(c1)NC(=O)/C(=C/c1ccccc1F)S2 | inactive |  |
| COCCNCc1ccc(-c2cc3nccc(Oc4ccc(NC(=S)NC(=O)Cc5ccc(F)cc5)cc4F)c3s2)nc1 | inactive |  |
| COc1cc2nc(N3CCN(C)CC3)nc(NC3CCN(Cc4ccccc4)CC3)c2cc1OC | inactive |  |
| CC1(C)SC2C(NC(=O)[C@H](C(=O)O)c3ccsc3)C(=O)N2C1C(=O)O (stereo not given in full) | inactive |  |
| COc1c(N2CC3CCCNC3C2)c(F)cc2c(=O)c(C(=O)O)cn(C3CC3)c12 (stereo not given) | inactive |  |
| C[C@@H](O[C@H]1OCCN(Cc2n[nH]nc2CN(C)C)[C@H]1c1ccc(F)cc1)c1cc(C(F)(F)F)cc(C(F)(F)F)c1 | inactive |  |
| CC1OC2OC3C(OCC(O)C3O)OC(=O)C34CCC(C)(C)CC3C3=CCC5C6(C)CC(O)C(OC7OC(CO)C(O)C(O)C7OC7OCC(OC(=O)CC(C)(O)CC(=O)OC1C(OC1OCC(O)C(O)C1O)C2O)C(O)C7O)C(C)(CO)C6CCC5(C)C3(C)CC4O (stereo not given) | inactive |  |
| CC(=O)N1c2ccc(-c3ccc(C(=O)O)cc3)cc2C(Nc2ccc(Cl)cc2)CC1C (stereo not given) | inactive |  |
| C=CC(=O)N1CCN(C(=O)c2cc(-c3cc(Cl)ccc3Cl)c(Cl)cc2OC)CC1 | inactive |  |
| Cc1ccc(C(=O)N2CCN(c3ccc([N+](=O)[O-])cc3)CC2)cc1Cl | inactive |  |
| C/C=C/CC(C)C(O)C1C(=O)NC(CC)C(=O)N(C)CC(=O)N(C)C(CC(C)C)C(=O)NC(C(C)C)C(=O)N(C)C(CC(C)C)C(=O)NC(C)C(=O)NC(C)C(=O)N(C)C(CC(C)C)C(=O)N(C)C(CC(C)C)C(=O)N(C)C(C(C)C)C(=O)N1C (stereo not given) | inactive |  |
| C=C(C)C(=O)OC1[C@@H]2C(=C)C(=O)O[C@@H]2C[C@@H](C)[C@@H]2C=CC(=O)[C@@]12C (stereo not given in full) | inactive |  |
| CC1OC2O[C@H]3[C@@H](OCC(O)[C@H]3O)OC(=O)C34CCC(C)(C)CC3C3=CCC5C6(C)CC(O)C(OC7OC(CO)C(O)C(O)C7O[C@@H]7OC[C@H](OC(=O)CC(C)(O)CC(=O)OC1C(OC1OCC(O)C(O)C1O)C2O)[C@@H](O)[C@H]7O)C(C)(CO)C6CCC5(C)C3(C)CC4 (stereo not given in full) | inactive |  |
| COc1ccc2c(c1)CN(C(=O)CCN1CCC(Cc3ccccc3)CC1)CCS2 | inactive |  |
| CC/C(=C(\c1ccc(O)cc1)c1ccc(OCCNC)cc1)c1ccccc1 | inactive |  |
| O=[N+]([O-])c1ccc(-[n+]2nc(-c3ccccc3)nn2-c2ccc(I)cc2)cc1 | 10.6 µM (active) |  |
| Cc1cc(N=Nc2ccc(S(=O)(=O)Nc3ccccn3)cc2)c(N)cc1O | 0.597 µM (active) |  |
